Six compounds from PubChem BioAssay (NCATS) can be followed below.

Experiment [1] deals with Glucocorticoid receptor (Homo sapiens) (UniProt P04150). The experiment is described as follows: qHTS assay for small molecule agonists of glucocorticoid receptor signaling (AID 588532; active = well fitted curve in the direction sought with a large enough effect in the signal ratio, with a control signal flat; the % refers to the signal ratio;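 note: 100% = dexamethasone at 0.1 µM and 0% = DMSO only wells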). Conditions: HeLa MMTV-bla, beta-lactamase ratio, agonist, 18 h; activation: stronger effect = higher value, percent of dexamethasone control, DMSO zero. An outline of the steps: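 Quantitative HTS using CellSensor MMTV-bla HeLa cells in charcoal/dextran-treated serum; compounds tested up to 92 uM. After 18 h at 37 C, CCF4 dye reported reporter induction.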
Sequence of Glucocorticoid receptor (Homo sapiens) (P04150 whole entry, looked up): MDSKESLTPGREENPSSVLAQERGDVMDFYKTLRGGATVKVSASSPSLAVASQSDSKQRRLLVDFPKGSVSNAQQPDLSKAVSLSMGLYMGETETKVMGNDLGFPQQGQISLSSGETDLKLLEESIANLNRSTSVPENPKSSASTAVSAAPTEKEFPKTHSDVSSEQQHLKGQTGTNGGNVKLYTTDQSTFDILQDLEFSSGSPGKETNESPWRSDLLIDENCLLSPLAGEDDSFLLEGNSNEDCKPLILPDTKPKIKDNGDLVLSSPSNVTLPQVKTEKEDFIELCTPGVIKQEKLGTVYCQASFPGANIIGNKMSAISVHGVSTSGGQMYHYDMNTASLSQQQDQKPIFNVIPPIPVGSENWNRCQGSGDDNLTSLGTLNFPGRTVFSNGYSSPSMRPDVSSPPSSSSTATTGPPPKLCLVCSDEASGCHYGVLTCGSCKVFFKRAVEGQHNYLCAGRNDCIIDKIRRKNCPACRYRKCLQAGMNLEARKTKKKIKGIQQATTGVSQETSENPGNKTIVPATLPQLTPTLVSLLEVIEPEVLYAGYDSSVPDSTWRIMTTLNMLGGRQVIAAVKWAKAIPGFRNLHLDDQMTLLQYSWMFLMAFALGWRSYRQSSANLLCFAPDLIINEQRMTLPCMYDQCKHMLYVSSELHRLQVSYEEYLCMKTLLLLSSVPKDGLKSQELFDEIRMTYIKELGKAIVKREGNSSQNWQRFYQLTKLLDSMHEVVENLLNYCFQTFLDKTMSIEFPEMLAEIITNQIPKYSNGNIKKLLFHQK

Experiment [2] concerns the target Vitamin D3 receptor (Homo sapiens) (UniProt P11473). The experiment is described as follows: qHTS assay for small molecule agonists of vitamin D receptor signaling (AID 588543).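 Note: 0% = DMSO basal and 100% = reference agonist control.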 An outline of the steps: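 Measured: β-lactamase reporter activity (CCF4, 405 nm excitation, 460/530 nm emission) in HEK293T VDR-UAS-bla cells after 16 h compound exposure at 37 °C. Normalization against 50 nM 1α,25-dihydroxyvitamin D3 and DMSO; Hill-fit EC50.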

A short description of experiment [3]: qHTS assay for small molecule agonists of retinoid X receptor alpha signaling (AID 588544).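 For activation: 0% = DMSO basal wells and 100% = reference agonist.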 Conditions: HEK293T RXRa-UAS-bla, beta-lactamase reporter, 18 h; 530 nm emission.
The target in experiment [4] is Retinoic acid receptor RXR-alpha (Homo sapiens) (UniProt P19793). The description is as above.
Sequence of Retinoic acid receptor RXR-alpha (Homo sapiens) (P19793 whole entry, looked up): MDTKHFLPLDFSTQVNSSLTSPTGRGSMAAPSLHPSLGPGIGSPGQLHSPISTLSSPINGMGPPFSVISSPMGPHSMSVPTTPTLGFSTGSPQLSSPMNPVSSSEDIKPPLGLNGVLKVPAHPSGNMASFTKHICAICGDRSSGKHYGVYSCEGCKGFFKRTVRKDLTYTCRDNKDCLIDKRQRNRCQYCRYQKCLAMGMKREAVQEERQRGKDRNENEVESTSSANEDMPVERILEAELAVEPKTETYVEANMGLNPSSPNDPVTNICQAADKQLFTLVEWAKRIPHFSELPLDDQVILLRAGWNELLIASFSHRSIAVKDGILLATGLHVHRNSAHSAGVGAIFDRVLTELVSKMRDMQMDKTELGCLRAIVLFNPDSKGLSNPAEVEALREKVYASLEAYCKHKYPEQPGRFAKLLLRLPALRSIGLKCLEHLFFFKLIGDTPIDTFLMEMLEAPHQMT
A short description of experiment [5]: qHTS assay for environmental chemicals that activate the Aryl hydrocarbon Receptor (AhR) signaling pathway (AID 651777; active = well fitted curve in the direction sought with a large enough effect; an effect the other way counts as inactive or inconclusive; note: % of control where 0% means no effect; nearly all actives have a fitted effect of over 15% in size). As to conditions: 1A2-DRE human hepatoma cells, luciferase, 24 h; activation: stronger effect = higher value. In outline: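 Quantitative HTS in stably transfected human liver-derived cells whose luciferase gene sits downstream of the CYP1A2 promoter and dioxin response element. After 24 hr exposure at 37 C, One-Glo luminescence was measured.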

The target in experiment [6] is Peroxisome proliferator-activated receptor delta (Homo sapiens) (UniProt Q03181). The experiment is described as follows: qHTS assay for small molecule agonists of peroxisome proliferator-activated receptor delta signaling (AID 588534).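 Note: 0% = DMSO basal wells and 100% = positive control agonist at 10 µM.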 An outline of the steps: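 Agonist-mode beta-lactamase reporter readout (CCF4 dye, 2 h at RT) after 18 h at 37 °C exposure to a titration; Hill-equation fitting gave EC50 and maximal response.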
Sequence of Peroxisome proliferator-activated receptor delta (Homo sapiens) (Q03181 whole entry, looked up): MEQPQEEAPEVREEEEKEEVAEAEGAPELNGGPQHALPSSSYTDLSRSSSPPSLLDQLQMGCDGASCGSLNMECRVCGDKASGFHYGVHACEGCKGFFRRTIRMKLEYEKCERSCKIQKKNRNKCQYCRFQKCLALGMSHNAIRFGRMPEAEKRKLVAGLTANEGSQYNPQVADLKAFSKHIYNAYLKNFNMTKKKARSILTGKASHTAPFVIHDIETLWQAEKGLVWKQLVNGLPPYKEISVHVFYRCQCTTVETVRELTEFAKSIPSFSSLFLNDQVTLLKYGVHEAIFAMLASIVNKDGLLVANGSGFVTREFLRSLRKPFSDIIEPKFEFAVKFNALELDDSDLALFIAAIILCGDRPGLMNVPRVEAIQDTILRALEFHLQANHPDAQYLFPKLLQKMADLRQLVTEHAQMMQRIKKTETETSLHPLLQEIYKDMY

For experiment [7], the target named is Vitamin D3 receptor (Homo sapiens) (UniProt P11473). The experiment is described as follows: qHTS assay for small molecule antagonists of vitamin D receptor signaling (AID 588541).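 Note: receptor activated by calcitriol during compound treatment; series mostly up to about 77 µM; % is set by controls: 0 for no effect and ±100 for the full control effect.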 An outline of the steps: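 Antagonist-mode beta-lactamase reporter assay: HEK293T VDR-UAS-bla cells were exposed to titrated compound alongside 1-alpha,25-dihydroxyvitamin D3 at 3 nM final for 16 h. Values were normalized to the 50 nM agonist control and DMSO basal, with IC50 and efficacy from Hill equation fits.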
Sequence of Vitamin D3 receptor (Homo sapiens) (P11473 whole entry, looked up): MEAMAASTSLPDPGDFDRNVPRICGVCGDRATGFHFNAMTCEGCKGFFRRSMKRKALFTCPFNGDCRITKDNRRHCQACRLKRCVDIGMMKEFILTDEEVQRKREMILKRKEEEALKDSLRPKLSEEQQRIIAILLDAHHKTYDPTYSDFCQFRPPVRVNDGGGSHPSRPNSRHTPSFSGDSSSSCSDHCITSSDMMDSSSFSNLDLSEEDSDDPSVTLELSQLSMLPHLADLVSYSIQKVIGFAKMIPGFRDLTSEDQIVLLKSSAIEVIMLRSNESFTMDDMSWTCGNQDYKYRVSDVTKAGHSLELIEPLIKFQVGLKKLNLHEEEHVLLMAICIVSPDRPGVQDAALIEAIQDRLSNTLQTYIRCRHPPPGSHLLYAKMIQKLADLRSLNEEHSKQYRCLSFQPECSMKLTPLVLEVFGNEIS

The nature of experiment [8]: qHTS assay for small molecule antagonists of retinoid X receptor alpha signaling (AID 588546; active = well fitted inhibition curve with a large enough effect in the signal ratio, with a control signal flat, not every such curve was filed as active; the % refers to the signal ratio;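 note: cells stimulated with 9-cis-retinoic acid as agonist; % is set by controls: 0 for no effect and ±100 for the full control effect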). Conditions: HEK293T RXRa-UAS-bla, beta-lactamase ratio, antagonist mode; measured here: W530 green channel, cytotoxicity proxy. In outline:
(§1)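 Beta-lactamase reporter inhibition, read as CCF4 fluorescence ratio (ex 405, em 460/530 nm) after 2 h at RT. HEK293T UAS-bla cells, 2500/well, were stimulated with 9-cis-RA at 500 or 100 nM final alongside test compound for 18 h at 37 C.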

Experiment [9] has as its target Retinoic acid receptor RXR-alpha (Homo sapiens) (UniProt P19793). Described as above. Conditions: HEK293T RXRa-UAS-bla, beta-lactamase ratio, antagonist mode. In outline: as §1
A short description of experiment [10]: qHTS assay for small molecule agonists of the antioxidant response element (ARE) signaling pathway (AID 651741; active = well fitted activation curve with a large enough effect in the signal ratio; the % refers to the signal ratio; note: potency is the fitted concentration of half-maximal effect). An outline of the steps:
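Beta-lactamase reporter under ARE control in HepG2 cells, 2,000 per well, was induced by 16 h compound treatment at 37 C. Read-out was fluorescence from LiveBLAzer B/G FRET substrate after 2 h at room temperature.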

A short description of experiment [11]: qHTS assay for small molecule agonists of the antioxidant response element (ARE) signaling pathway measured by Nrf2-dependant transcriptional activity (AID 720636; active = well fitted curve in the direction sought with a large enough effect in the repeat runs; an effect the other way counts as inactive or inconclusive; note: potency is the fitted concentration of half-maximal effect; for activation: % of control where 0% means no effect). In outline: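 Quantitative HTS format in HepG2 cells stably expressing an ARE-luciferase reporter; 16 hr compound treatment at 37 C, luciferase signal detected with ONE-Glo.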
Experiment [12] in a line: qHTS assay for small molecule antagonists of peroxisome proliferator-activated receptor delta signaling (AID 588535; active = well fitted inhibition curve with a large enough effect in the signal ratio, with a control signal flat, not every such curve was filed as active; the % refers to the signal ratio;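 for max response: cells co-treated with a PPAR-delta agonist as stimulator during compound exposure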). Conditions: HEK293T PPARd-UAS-bla, beta-lactamase FRET ratio, 18 h; 460 nm channel. In outline:
(§2)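 Titrations were run on PPAR-delta-UAS-bla HEK293T cells in charcoal/dextran-stripped serum, incubated 18 h at 37 C. CCF4 fluorescence (460/530 nm) after 2 h RT; Hill equation yields IC50 and maximal response.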

Experiment [13] addresses Peroxisome proliferator-activated receptor delta (Homo sapiens) (UniProt Q03181). The description is as above. An outline of the steps: as §2
For experiment [14], the target named is Peroxisome proliferator-activated receptor gamma (Homo sapiens) (UniProt P37231). The experiment is described as follows: qHTS assay for small molecule agonists of peroxisome proliferator-activated receptor gamma signaling (AID 588536; active = well fitted curve in the direction sought with a large enough effect in the signal ratio, with a control signal flat, not every such curve was filed as active; the % refers to the signal ratio;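 note: 0% = DMSO basal wells and 100% = rosiglitazone at 2 µM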). In outline:
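This is an agonist-mode beta-lactamase reporter assay in HEK293 PPAR-gamma-UAS-bla cells with 1% charcoal/dextran FBS. Compound titrations ran 16 h at 37 C before CCF4 detection. EC50 and efficacy are Hill fits scaled to 2 uM rosiglitazone (100%) and DMSO basal.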

For experiment [15] the target is unchanged. The experiment is described as follows: qHTS assay for small molecule antagonists of peroxisome proliferator-activated receptor gamma signaling (AID 588537; active = well fitted inhibition curve with a large enough effect in the signal ratio, with a control signal flat, not every such curve was filed as active; the % refers to the signal ratio;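 note: reporter cells co-stimulated with 50 nM rosiglitazone agonist during compound treatment; % of control where 0% means no effect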). In outline:
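Antagonist-mode β-lactamase reporter screen run as a titration series. HEK293 PPARγ-UAS-bla cells are stimulated with rosiglitazone (50 nM final) for 16 h, then CCF4 is read at 460/530 nm. Data are scaled between DMSO and rosiglitazone and fitted to the Hill equation.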

Experiment [16] addresses Thyroid hormone receptor beta (Homo sapiens) (UniProt P10828). The experiment is described as follows: qHTS assay for small molecule agonists of thyroid hormone receptor beta signaling (AID 588545).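 Note: 0% = DMSO only and 100% = 10 nM T3.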 An outline of the steps: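 Stimulation of a TR-driven beta-lactamase reporter was quantified in GripTite HEK 293 cells. Compound series ran for 18 hrs; curves were normalized to T3 and DMSO controls and fitted to yield EC50.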

For experiment [17] the target is unchanged. The experiment is described as follows: qHTS assay for small molecule antagonists of thyroid hormone receptor beta signaling (AID 588547; active = well fitted inhibition curve with a large enough effect in the signal ratio, with a control signal flat, not every such curve was filed as active; the % refers to the signal ratio;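 note: cells stimulated with 0.4 nM T3 agonist during compound exposure; series mostly up to about 77 µM; % is set by controls: 0 for no effect and ±100 for the full control effect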). As to conditions: TR-UAS-bla HEK293, beta-lactamase ratio, antagonist mode, 18 h. An outline of the steps: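 Inhibition of T3-driven (0.4nM final) beta-lactamase reporter activity was measured over 0.59 nM to 92 uM compound after 18 h at 37 C. The cells were GripTite HEK293 TR-UAS-bla in charcoal/dextran-stripped serum, with CCF4 ratio read-out and IC50 from Hill fits.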

The nature of experiment [18]: qHTS assay for small molecule agonists of the antioxidant response element (ARE) signaling pathway measured by Nrf2-dependant transcriptional activity - cell viability counter screen (AID 720653; active = well fitted curve in the direction sought with a large enough effect in the repeat runs; an effect the other way counts as inactive or inconclusive; note: % is set by controls: 0 for no effect and ±100 for the full control effect). As to conditions: ARE-bla HepG2 viability, CellTiter-Glo ATP luminescence, 16 h; max response: stronger effect = lower value. An outline of the steps:
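Cytotoxicity counter screen: intracellular ATP quantified by CellTiter-Glo luminescence in the same ARE-bla HepG2 plates, after 16 h compound exposure and a 2 h beta-lactamase substrate step.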

A short description of experiment [19]: qHTS assay for cell viability of HEK293 cells (AID 743288; active = well fitted curve in the direction sought with a large enough effect; an effect the other way counts as inactive or inconclusive; note: % is set by controls: 0 for no effect and ±100 for the full control effect; nearly all actives have a fitted effect of over 50% in size). As to conditions: ATP luminescence (CellTiter-Glo), 18 h; max response: stronger effect = lower value. In outline: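 HEK293, 18 h, 37 C, ATP luminescence. Cells at 2,000/well were allowed at least 5 h to settle before dosing; CellTiter-Glo developed 30 min at RT.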
The target in experiment [20] is Nuclear receptor subfamily 1 group I member 2 (Rattus norvegicus) (UniProt Q9R1A7). The experiment is described as follows: qHTS assay for small molecule activators of the rat pregnane X receptor (rPXR) signaling pathway (AID 651751; call rule not given here; note: 0% is about no effect). As to conditions: rPXR reporter cells, luciferase (One-Glo), 24 h.
Sequence of Nuclear receptor subfamily 1 group I member 2 (Rattus norvegicus) (Q9R1A7 whole entry, looked up): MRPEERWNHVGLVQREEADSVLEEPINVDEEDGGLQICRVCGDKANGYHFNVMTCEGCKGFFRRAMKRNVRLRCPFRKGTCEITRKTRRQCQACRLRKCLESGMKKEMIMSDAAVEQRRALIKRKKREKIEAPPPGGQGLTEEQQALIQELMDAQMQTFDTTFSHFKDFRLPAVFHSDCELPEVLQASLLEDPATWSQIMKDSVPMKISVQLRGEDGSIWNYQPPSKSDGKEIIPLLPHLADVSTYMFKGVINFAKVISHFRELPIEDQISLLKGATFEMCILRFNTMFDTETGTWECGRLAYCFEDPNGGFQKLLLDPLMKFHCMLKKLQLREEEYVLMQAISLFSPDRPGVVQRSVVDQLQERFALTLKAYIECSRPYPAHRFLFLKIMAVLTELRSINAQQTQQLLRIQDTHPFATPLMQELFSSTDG
The nature of experiment [21]: qHTS assay for small molecule activators of the human pregnane X receptor (PXR) signaling pathway (AID 720659; call rule not given here; note: 0% is about no effect).
A short description of experiment [22]: qHTS assay for small molecule activators of the p53 signaling pathway (AID 651743; active = well fitted activation curve with a large enough effect in the signal ratio, not every such curve was filed as active; the % refers to the signal ratio; note: series mostly up to about 92 µM; % of control where 0% means no effect). Conditions: HCT-116 p53RE-bla, beta-lactamase FRET ratio, 16 h; activation: stronger effect = higher value. An outline of the steps:
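After 16 hours compound treatment at 37 C, HCT-116 cells stably expressing p53RE-driven beta-lactamase were loaded with LiveBLAzer B/G FRET substrate for 2 hours at room temperature. Fluorescence intensity served as the p53 activation read-out.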

A short description of experiment [23]: qHTS assay for small molecule activators of the nuclear factor-kappa B (NF-kB) signaling pathway (AID 651749; active = well fitted activation curve with a large enough effect in the signal ratio; the % refers to the signal ratio; note: series mostly up to about 77 µM; % of control where 0% means no effect). As to conditions: NF-kB-bla ME-180 cells, beta-lactamase FRET ratio, 16 h; activation: stronger effect = higher value. In outline:
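Activation measured after 16 hr compound treatment at 37C, 5% CO2, of 2,000 ME-180 cells/well stably expressing an NF-kB response element–driven beta-lactamase reporter, via FRET-disruption fluorescence.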

Experiment [24] has as its target Peroxisome proliferator-activated receptor alpha (Homo sapiens) (UniProt Q07869). The experiment is described as follows: qHTS assay for small molecule agonists of the peroxisome proliferator-activated receptor alpha (PPARalpha) signaling pathway (AID 651778; active = well fitted curve in the direction sought with a large enough effect; an effect the other way counts as inactive or inconclusive; note: % of control where 0% means no effect). As to conditions: PathHunter PPARalpha complementation, chemiluminescence, 6 h; max response: stronger effect = higher value. In outline:
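Chemiluminescence from complemented enzyme reported PPARalpha activation in cells after 6 hr of compound treatment at 37 C. The detection reagent was incubated for 60 min at room temperature, and compounds were scored as agonists.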

A short description of experiment [25]: qHTS assay for cell viability of the p53RE-bla HCT-116 cell line (AID 743292; active = well fitted curve in the direction sought with a large enough effect; an effect the other way counts as inactive or inconclusive; note: % is set by controls: 0 for no effect and ±100 for the full control effect; nearly all actives have a fitted effect of over 55% in size). In outline: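 Viability of compound-treated p53RE-bla HCT-116 cells is taken from ATP-dependent luciferase luminescence. Treatment lasts 16 h at 37 C after a 5 h settling period; detection follows 30 min at room temperature.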

“And” between values parts separate entries of the source, which are not always exact repeats. Equal values may be shown once. Records with an inconclusive call do not appear. Where a structure was tested more than once in an assay, its records may differ in their call. The source made the active and inactive calls. Unless noted, calls come from the whole dose curve.

Sequence of Thyroid hormone receptor beta (Homo sapiens) (P10828 whole entry, looked up): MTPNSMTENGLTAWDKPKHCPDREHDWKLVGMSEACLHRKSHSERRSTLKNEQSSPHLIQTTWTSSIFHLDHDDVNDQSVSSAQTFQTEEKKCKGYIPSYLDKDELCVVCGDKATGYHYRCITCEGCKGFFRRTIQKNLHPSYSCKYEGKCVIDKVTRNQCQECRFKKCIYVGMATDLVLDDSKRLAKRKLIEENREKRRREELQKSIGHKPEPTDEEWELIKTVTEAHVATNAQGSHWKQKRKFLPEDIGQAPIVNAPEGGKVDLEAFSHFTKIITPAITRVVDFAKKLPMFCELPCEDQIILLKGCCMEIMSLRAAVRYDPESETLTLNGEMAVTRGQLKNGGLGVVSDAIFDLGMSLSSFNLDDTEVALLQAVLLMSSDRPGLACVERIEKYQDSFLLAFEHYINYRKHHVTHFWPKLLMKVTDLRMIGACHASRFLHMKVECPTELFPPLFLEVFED
Sequence of Peroxisome proliferator-activated receptor gamma (Homo sapiens) (P37231 whole entry, looked up): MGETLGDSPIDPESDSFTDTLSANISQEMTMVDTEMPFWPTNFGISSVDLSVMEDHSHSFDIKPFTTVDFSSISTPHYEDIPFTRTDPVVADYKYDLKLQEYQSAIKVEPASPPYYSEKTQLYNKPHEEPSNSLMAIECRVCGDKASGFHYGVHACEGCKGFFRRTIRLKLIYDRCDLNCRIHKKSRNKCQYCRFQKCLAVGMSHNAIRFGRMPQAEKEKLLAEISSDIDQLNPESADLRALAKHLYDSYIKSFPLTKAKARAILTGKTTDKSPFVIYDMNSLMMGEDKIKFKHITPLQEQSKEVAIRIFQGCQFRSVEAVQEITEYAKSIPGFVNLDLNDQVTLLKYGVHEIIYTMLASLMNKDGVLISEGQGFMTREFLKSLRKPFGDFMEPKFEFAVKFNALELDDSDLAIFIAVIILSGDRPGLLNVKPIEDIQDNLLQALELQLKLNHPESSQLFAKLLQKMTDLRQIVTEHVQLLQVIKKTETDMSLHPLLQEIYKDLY
Sequence of Peroxisome proliferator-activated receptor alpha (Homo sapiens) (Q07869 whole entry, looked up): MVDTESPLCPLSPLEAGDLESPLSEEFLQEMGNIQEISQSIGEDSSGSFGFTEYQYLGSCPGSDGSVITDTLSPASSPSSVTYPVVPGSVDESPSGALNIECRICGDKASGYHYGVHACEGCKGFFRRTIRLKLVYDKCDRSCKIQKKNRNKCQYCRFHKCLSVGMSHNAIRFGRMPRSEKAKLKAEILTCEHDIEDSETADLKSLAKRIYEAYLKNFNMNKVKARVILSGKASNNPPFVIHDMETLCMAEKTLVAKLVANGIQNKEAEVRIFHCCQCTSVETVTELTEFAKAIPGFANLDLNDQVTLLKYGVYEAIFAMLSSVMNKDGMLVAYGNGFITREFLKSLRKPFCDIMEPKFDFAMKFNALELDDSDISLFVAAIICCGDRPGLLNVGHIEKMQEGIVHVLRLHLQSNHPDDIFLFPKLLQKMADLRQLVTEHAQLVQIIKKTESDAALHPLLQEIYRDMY

For the compound `CC1(C)C(C=C(Cl)Cl)[C@H]1C(=O)OCc1cccc(Oc2ccccc2)c1` (stereo not given in full), the activation is 0.728% (inactive) in experiment [1] and 0.692% (inactive) in experiment [5]. Also, in [2], the compound was called inactive. For the same compound, in experiment [3], the max response is -6.06%. Besides, the Potency entry in experiment [4] was “inactive”.

Turning to `O=C(/C=C/c1ccc(O)c(O)c1)OC1C[C@](O)(C(=O)O)C[C@@H](O)[C@H]1O` (stereo not given in full), the compound was called inactive in experiment [6].

As for `S=C([S-])NCCNC(=S)[S-].[Zn+2]`, in experiment [1], the activation is 4.35% (inactive). For the same compound, the Potency entry in experiment [7] and in [4] was “inactive” throughout. Also, the max response in [3] is 2.58%; in experiment [8] it was -2.08% and 15.4%; in experiment [9], 15.4% (inactive) and -59.9% (inactive). Further, the Potency in experiment [10] is 21.7 µM (active) and 27.3 µM (active); in [11], “inactive and 68.6 µM (active)”.

With `CCc1cnc(C2=NC(C)(C(C)C)C(=O)N2)c(C(=O)O)c1` (stereo not given), the activation in [1] is -7.69% (inactive); in [5], -2.09% (inactive). In addition, the call in experiment [6], in [2] and in experiment [21] was inactive. Also, the max response in [12] is 6.03%; in experiment [3] it was -15.1%; in experiment [18], 16.5% (inactive); in [19] it was 4.64% (inactive); in experiment [20], -2.79% (inactive). For the same compound, the Potency result in experiment [13], in experiment [14], in [15], in experiment [4], in experiment [16] and in [11] was “inactive” each time. Besides, in experiment [17], the activity change % (negative = inhibition) was -0.801% (inactive).

Regarding `CCOP(=O)(OCC)Oc1nc(Cl)c(Cl)cc1Cl`, the activation in experiment [1] is -1.13% (inactive); in experiment [22], -7.33% (inactive); in experiment [23], -2.7% (inactive); in experiment [5], 3.16% (inactive). The call in experiment [6], in experiment [2] and in [21] was inactive. Moreover, the Potency result in experiment [16] and in experiment [25] was “inactive” throughout. Moreover, the max response was -1.51% (inactive) in experiment [24], 6.34% (inactive) in [18], -13.2% (inactive) in experiment [19] and 2.55% (inactive) in experiment [20].

With `CCCCCCCCCCCCCCC(=O)OC`, the compound was called inactive in experiment [6].
